Where “and” joins values, the source holds several entries; their conditions need not be identical. Identical values can stand only once. A number with no mark means an inactive call. The call rests on the fitted dose curve.
Potency means the concentration at half of the fitted maximal effect.

Sequence of Glucocorticoid receptor (Homo sapiens) (P04150 whole entry, looked up): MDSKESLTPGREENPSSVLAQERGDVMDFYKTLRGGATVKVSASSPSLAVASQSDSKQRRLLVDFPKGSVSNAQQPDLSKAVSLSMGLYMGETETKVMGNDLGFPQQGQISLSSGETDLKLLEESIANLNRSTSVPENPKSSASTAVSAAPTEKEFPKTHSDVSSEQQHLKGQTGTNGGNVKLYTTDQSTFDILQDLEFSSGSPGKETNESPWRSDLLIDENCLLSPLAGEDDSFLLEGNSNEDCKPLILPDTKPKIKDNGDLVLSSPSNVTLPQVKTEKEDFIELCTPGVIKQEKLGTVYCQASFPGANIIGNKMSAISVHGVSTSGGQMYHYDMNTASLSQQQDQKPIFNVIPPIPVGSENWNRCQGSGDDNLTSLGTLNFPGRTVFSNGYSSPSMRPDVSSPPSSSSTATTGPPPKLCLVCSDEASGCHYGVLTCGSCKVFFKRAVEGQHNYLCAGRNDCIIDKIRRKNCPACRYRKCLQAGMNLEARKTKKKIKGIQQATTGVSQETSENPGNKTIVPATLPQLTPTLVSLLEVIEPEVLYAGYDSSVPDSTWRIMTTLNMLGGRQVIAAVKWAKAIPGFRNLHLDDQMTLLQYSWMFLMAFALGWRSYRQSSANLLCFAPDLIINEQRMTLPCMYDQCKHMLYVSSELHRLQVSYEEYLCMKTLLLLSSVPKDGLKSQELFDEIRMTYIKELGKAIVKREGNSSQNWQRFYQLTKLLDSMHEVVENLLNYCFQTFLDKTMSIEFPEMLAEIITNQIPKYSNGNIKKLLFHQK

This test has as its target Glucocorticoid receptor (Homo sapiens) (UniProt P04150). In words: GR-EFC Redistribution (AID 451). The following applies: CHO-K1 GR-EFC translocation, beta-gal luminescence, 2 h. From the text:
NIH Molecular Libraries Screening Centers Network [MLSCN]
NIH Chemical Genomics Center [NCGC]
The glucocorticoid receptor (GR) is a cytoplasmic receptor that belongs to the nuclear receptor family of ligand-dependent transcription factors. Upon glucocorticoid binding to its receptor, the glucocorticoid-GR complex translocates into the nucleus, where it binds as a dimer to specific DNA sequences (glucocorticoid response elements), enhancing or suppressing transcription of a wide variety of glucocorticoid-responsive genes. In addition to their important roles in normal physiology and metabolism, glucocorticoids are administered exogenously as treatments for a wide variety of allergic, autoimmune, and neoplastic conditions. Identification of compounds that modulate aspects of GR signalling would be useful in dissecting glucocorticoid response pathways as well as developing GR modulators with more targeted clinical effects.
Traditionally, GR modulators have been identified using receptor binding or direct transactivation assays. However, assays for glucocorticoid-dependent nuclear translocation can also be used to screen for compounds affecting GR signaling.
Immunocytochemical staining has been used to assay for GR translocation, but is not suitable for high throughout screening due to the multiple reagent addition and wash steps required. Recently, a novel cell-based GR assay in Enzyme Fragment Complementation (EFC) format was developed by DiscoveRx (Fremont, CA). The assay uses EFC of b-galactosidase (b-gal) as an indicator of GR-translocation in engineered CHO-K1 biosensor cells. The enzyme acceptor (EA) fragment of b-gal resides in the nucleus , as designed through the use of a proprietary set of sequence additions and modifications. The small peptide enzyme donor (ED) fragment of b-gal is fused directly to the C-terminus of GR, and is localized in the cytoplasm is the absence of receptor signaling. Upon binding to a GR ligand, the complex translocates to the nucleus, where intact enzyme activity is restored by complementation and b-gal activity is detected. We optimized this GR-EFC assay in homogenous 1536-well plate assay format for high throughput screening.
NCGC Assay Protocol Summary:
CHO-K1 cells stably expressing NLS-enzyme acceptor fragment (EA) of b-gal and GR-enzyme donor (ED) fragment of b-gal were maintained in F12 medium (Invitrogen, Carlsbad, CA) at 37 Celsius degrees under a humidified atmosphere containing 5% CO2 and 95% air. The medium contained 10% FBS, 2 mM L-glutamine, 50 U/ml penicillin 50 ug/ml streptomycin, and 250 ug/ml hygromycin and 500 ug/ml G418 (Invitrogen).
GR-translocation was measured beta-gal enzyme activity using the PathHunter Detection Kit containing cell membrane permeablizing reagent and beta-gal substrate (DiscoveRx, Fremont, CA). All compounds were screened as titrations from 0.6 nM to 46 uM final concentration. The assay was performed in 1536-well format as follows:
5 uL cell suspension (1,000 cells)/well
Incubation at 37 Celsius degrees for two hours
1.25 uL 1X detection buffer from the kit supplied by DiscoveRx
Incubation at room temperature for one hour
Read plate in luminescence mode in ViewLux plate reader (PerkinElmer)
Keywords: NIH Roadmap, MLSCN, MLI, MLSMR, GR-EFC, GREFC, qHTS, NCGC
Turning to `c1ccc([C@H]2CNCc3ccccc32)cc1`, the Potency is above 46 µM. Take `NC[C@@H](CC(=O)O)c1ccc(Cl)cc1`: the Potency was > 20.6 µM and > 46 µM. With `c1ccc(CCCCN2CCC(c3ccccc3)CC2)cc1`, the Potency was above 46 µM.

`N[C@H](CCP(=O)(O)O)C(=O)O`: the Potency is above 46 µM. Consider `CC[N+](CC)(CCCNC1=CC(=O)C(NCCC[N+](CC)(CC)Cc2ccccc2)=CC1=O)Cc1ccccc1`, for which the Potency was above 46 µM. As for `C=CCN1C[C@H](C)N([C@@H](c2ccccc2)c2ccc(C(=O)N(CC)CC)cc2)C[C@H]1C`, the Potency was above 46 µM. To `N[C@@H](Cn1cc(I)c(=O)[nH]c1=O)C(=O)O` belongs above 46 µM; to `C/C(O)=C(/C#N)C(=O)Nc1cc(Br)ccc1Br`, above 46 µM. Turning to `CN1CCN(c2ccc3ccccc3n2)CC1`, the Potency is above 46 µM. To `COc1ccn(C)c(=O)c1C#N` belongs > 20.6 µM and > 46 µM.

In the case of `CN(C(=O)Cc1ccc(Cl)c(Cl)c1)[C@H](CN1CCCC1)c1ccccc1`, the Potency was above 46 µM. In the case of `Cc1cccc([C@H](C)c2cnc[nH]2)c1C` it was above 46 µM. As to `COC(=O)N1CCN(C(=O)Cc2ccc(Cl)c(Cl)c2)[C@H](CN2CCCC2)C1`, the Potency is above 46 µM. In the case of `CNCC/C=C\c1cccnc1` it was above 46 µM. With `N[C@@H](CCCCP(=O)(O)O)C(=O)O`, the Potency was above 46 µM. To `CN1[C@@H]2CC[C@H]1CC(O[C@@H](c1ccccc1)c1ccc(Cl)cc1)C2` (stereo not given in full) belongs above 46 µM; to `CN1CC[C@@H]2CN3CCc4cccc(c43)[C@H]2C1`, above 46 µM; to `Cc1ccc(C[N+](C)(C)C)o1`, above 46 µM. For `CCCN[C@@H]1CCc2c(OC)cccc2[C@@H]1C`, the Potency was above 46 µM.

Regarding `C#CCN1C(C)=C(C(=O)CCO)[C@@H](c2cccc(-n3oo3)c2)C(C(=O)OC)=C1C`, the Potency was above 46 µM. To `CC1=C[C@@H]2c3cccc4[nH]cc(c34)C[C@H]2N(C)C1` belongs above 46 µM; to `N[C@H](CP(=O)(O)O)C(=O)O`, above 46 µM. Take `S=C=Nc1cccc(C2(N3CCCCC3)CCCCC2)c1`: the Potency is above 46 µM.

With `CCOC(=O)c1ncn2c1[C@H]1CCCN1C(=O)c1cc(OC)ccc1-2`, the Potency was above 46 µM. In the case of `CC[C@H](Oc1ccc(Cl)cc1)C(=O)OC1C[C@H]2CC[C@@H](C1)N2C` (stereo not given in full) it was above 46 µM; in that of `CC(C)(Cc1c[nH]c2ccc(Cl)cc12)NCCOc1ccccc1OCC1CC1`, above 46 µM. In the case of `c1ccc(C[C@@H](c2ccccc2)N2CCCCC2)cc1`, the Potency is above 46 µM.

Turning to `COc1ccc(-n2nc(C(F)(F)F)cc2-c2ccc(Cl)cc2)cc1`, the Potency was above 46 µM. In the case of `O[C@@H]1[C@H](O)[C@H]2[C@@H](O)CCN2C[C@@H]1O` it was above 46 µM; in that of `N[C@H](Cc1o[nH]c(=O)c1Cl)C(=O)O`, above 46 µM; in that of `CCCOc1ccc2[nH]cc(C3=CCNCC3)c2n1`, above 46 µM. To `CN(C(=O)Cc1ccccc1)[C@H](CN1CCCC1)c1ccccc1` belongs above 46 µM; to `NC[C@H](CS(=O)(=O)O)c1ccc(Cl)cc1`, above 46 µM. `NC(=NCCc1ccc(I)cc1)SCCCc1cnc[nH]1`: the Potency was above 46 µM. In the case of `O=C1CS[C@@H](c2ccccc2Cl)c2cc(Cl)ccc2N1` it was above 46 µM; in that of `N[C@H](CCCCCP(=O)(O)O)C(=O)O`, above 46 µM; in that of `C[C@@H](Cc1ccc(OCC(=O)O)cc1)NC[C@H](O)c1cccc(Cl)c1`, above 46 µM. On to `CNCCc1cnc[nH]1`, for which the Potency is above 46 µM. In the case of `O=C(O)[C@@H]1C[C@H]2C[C@@H](CP(=O)(O)O)CC[C@H]2CN1` it was above 46 µM; in that of `O=C(O)Cc1cccnc1C(=O)O`, above 46 µM.

Values taken from PubChem BioAssay (NCATS).
